Source: PubChem BioAssay (NCI)
About 83,000 compounds went through this panel and 20% of them were active in at least one assay; those are over-represented in the sample as a whole.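 The endpoint reported here, percent growth, reads 100 for growth as untreated, 0 for no net growth and -100 for all cells dead.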 Values without a mark were called inactive. Calls of active or inactive are those of the source.

Test system: NCI-H460 lung
Assay: NCI-60 one-dose screen, 48 h (100 = growth as untreated, 0 = no growth, -100 = all killed)
Details: 10 µM unless noted
Protocol: Growth inhibition of the NCI-H460 human Non-Small Cell Lung tumor cell line is measured as a screen for anti-cancer activity. Cells are grown in 96 well plates and exposed to the test compound for 48 hours. Compounds are tested at a single concentration, which is 10^-5 M for most compounds. The reported endpoint is percent growth (GI% or GIPRCNT), where numbers from 0 - 100% represent growth inhibition, and numbers from -100% - 0 represent cell death. For example, a value of 40 represents 60% growth inhibition. A value of 0 means no net growth occurred over the course of the experiment. A value of -40 indicates 40% of cells at the beginning of the experiment died by the end of the experiment. A value of -100 means all cells are dead at the end of the experiment.
NCI-60 Human Tumor Cell Lines Screen was performed using the standard one-dose NCI protocol, which is described in more detail at https://dtp.cancer.gov/discovery_development/nci-60/default.htm.
Compounds with GIPRCNT values below 10 were considered active. Activity score was based on GIPRCNT using the following formula: […]
Score is 0 for GIPRCNT values of 100 or above, 50 for GIPRCNT values of 0, and 100 for GIPRCNT values of -100.

Point of comparison: COc1cc(Nc2ncccc2/C=C/C(=O)c2cc(OC)c(OC)c(OC)c2)cc(OC)c1OC, growth 79.7%. Against it:
- CCCCCCCCCCCCCCCCCC(=O)OCCCCCCCCCCCCC — higher, 117%
- COc1ccc(/C(C)=N/NC(=O)c2ccc(S(C)(=O)=O)cc2)cc1OC — higher, 108%
- O=c1c2cc(Cl)ccc2oc2ccc(OCCCCCN3CCCCCC3)cc12 — lower, 63%
- Clc1nnc2c3ccccc3ccn12 — higher, 105%
- CC(C)CCSc1nc(-c2ccc(F)cc2)c(C#N)c(N2CCCCC2)n1 — higher, 93.1%
- COc1ccc(C(=O)C(CN(C)C)c2ccc(OC)cc2)cc1 (stereo not given) — higher, 86.3%
- C#CCO[C@H]1CC[C@H](OCC#C)[C@@H]2[C@H]1[C@H]1C[C@@H]3[C@@]4(C)CCC[C@@](C)(C(=O)OC)[C@@H]4CC[C@@]23C=C1C(C)C — higher, 104%
- CCCC(CCC)(C(N)=O)C(=O)O — higher, 115%
- N#Cc1ccc(-c2ccc(-c3cccs3)o2)cc1F — higher, 88.1%
- COc1cc(-c2nc(-c3ccc(-c4nc5ccc(F)cc5[nH]4)cc3)no2)cc(OC)c1OC — lower, 43.2%
- O=C(NO)c1ccc(CNc2cccc3nc(C4CC4)n(-c4ccccc4)c(=O)c23)cc1 — lower, 22.6%
- Cc1cc(Nc2c3ccccc3nc3ccccc23)ccc1NS(C)(=O)=O — lower, 14.4%
- C=CCOC(=O)C1=C(C)NC2=C(C(=O)CCC2)C1c1ccc(F)cc1 (stereo not given) — higher, 106%
- COc1cc(C2CC(c3ccc(Cl)cc3)=NN2C(C)=O)ccc1Oc1nc2c(c(=O)n(C)c(=O)n2C)n1C (stereo not given) — higher, 88.1%
- CCCCOc1nc2ccccc2cc1/C=C/c1cc(/C=C/c2cc3ccccc3nc2OCCCC)n(-c2ccccc2)n1 — higher, 103%
- CCN(C(=O)CCl)C(C)(C)C(SSSC(c1ccc(Cl)cc1)C(C)(C)N(CC)C(=O)CCl)c1ccc(Cl)cc1 (stereo not given) — higher, 81.1%
- C=CCN(CC#N)CC=C — higher, 115%
- CCCCc1nc(Cl)c(C2CC(c3ccc(S(N)(=O)=O)cc3)=NN2c2ccc(C#N)cc2)[nH]1 (stereo not given) — higher, 95.5%
- COc1cc(/C=C\c2cc(/C=C\c3ccc(O)c(OC)c3)n(C(=O)Nc3ccc(C(F)(F)F)cc3)n2)ccc1O — lower, 18.3%
- CCCCCCCCCCCC1=NC(C)(C)CN1CC(C)O (stereo not given) — lower, 62.6%
- COc1ccc(C(=O)N2N=C(c3ccc(F)cc3)CC2c2cn(-c3ccccc3)nc2-c2ccccc2)cc1 (stereo not given) — lower, 53.3%
- CN(C)CCCn1c(=O)c2cc([N+](=O)[O-])ccc2c2cnc3[nH]ccc3c21 — lower, 17.3%
- CC(C)CCSc1nc(-c2ccc(F)cc2)c(C#N)c(N2CCN(C)CC2)n1 — higher, 88.8%
- CC(C)[C@@]12C[C@@H](OC(=O)[C@H]3CO3)[C@@](C)(O1)[C@@H]1CC[C@@H](C)[C@H]1[C@@H]2OC(=O)/C=C/c1ccccc1 — higher, 89.8%
- COc1cc2c(=O)n(CCCN(C)C)c3c4cc[nH]c4ncc3c2cc1OC — lower, 17.6%
- O=C(CSc1nnc(Cc2ccccc2Nc2c(Cl)cccc2Cl)n1-c1ccccc1)N1N=C(c2ccc3ccccc3c2)CC1c1ccc(Cl)cc1 (stereo not given) — higher, 106%
- Clc1ccc(-c2cnc3nonc3n2)s1 — higher, 92.6%
- CCN(CC)CC(=O)Nc1c(C)ccc(N)c1C — higher, 108%
- CCOC(=O)C1=C(C)NC(=S)NC1c1ccccc1 (stereo not given) — higher, 104%
- CC[C@]1(O)C[C@H]2CN(CCc3c([nH]c4ccccc34)C(C(=O)OC)(c3cc4c(cc3OC)N(C)[C@H]3[C@@](O)(C(=O)OC)[C@H](OC(C)=O)[C@]5(CC)[C@@H]6C[C@@H]6CN6CC[C@]43[C@@H]65)C2)C1 (stereo not given in full) — lower, 10.7%

CCNCCCn1c2c(c3ccc(Cl)cc3c1=O)C(=O)c1cc(OC)cnc1-2 was tested, and the growth was -69.9% (active).
With COc1cc(/C=C/c2cc(/C=C/c3ccc(O)c(OC)c3)n(C(=O)c3ccccc3Br)n2)ccc1O the growth was 9.15% (active).
With C=C1C(=O)O[C@H]2[C@H]1CC/C(COC(=O)NCc1cn(C)c3ccccc13)=C\CC[C@@]1(C)O[C@@H]21 the growth was 5.72% (active).
Oc1c(C(Nc2ccccc2Br)c2ccccc2)ccc2cccnc12 (stereo not given) was tested, and the growth was 5.78% (active).
For Nc1nc(N)c2cc(NCc3ccc(Cl)c(Cl)c3)ccc2n1, the growth was -75.7% (active).
For O=C(Nc1cccc(-n2ccc3c(NC(=O)c4ccccc4)nccc32)c1)c1ccc(Cl)c(Cl)c1, the growth was -67.8% (active).
For COc1cc(C2CC(c3cccc(Nc4ccnc5cc(Cl)ccc45)c3)=NN2C=O)cc(OC)c1OC (stereo not given), the growth was 7.22% (active).
In the case of COc1ccc(C(=O)OC2C(OC3C(O)COC(O[C@H]4C[C@H]5[C@@H]6CC=C7C[C@@H](O)CC[C@]7(C)[C@H]6CC[C@]5(C)[C@H]4[C@H](C)C(=O)CCC(C)C)C3OC(N)=O)OCC(O)C2O)cc1 (stereo not given in full), the growth was -35.7% (active).
Clc1ccc(-c2cnc3c(-c4ccnc(N5CCNCC5)c4)cnn3c2)cc1 was tested, and the growth was -39.8% (active).
